Results as given in PubChem BioAssay (EPA / NIEHS).
Calls of active or inactive are those of the source. Rule for the calls: active = hit-call score of the fitted dose curve at least 0.9, where 1 is the maximum; inactive = score below 0.9.

How the values were obtained:
Conditions in all cases: mRNA level, 48 h; actives raise or lower the signal
CYP2E1 (gene 1571) = assay: LTEA_HepaRG_CYP2E1: Life Technologies and Expression Analysis (LTEA) Assay for CYP2E1 using HepaRG (AID 2283485)
Procedure, shortened: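 Readout is qRT-PCR of CYP2E1 mRNA, normalized to three housekeeping genes and fitted bidirectionally against 0.5% DMSO. HepaRG cells were dosed 48 h at eight concentrations, highest 100 uM with half-log dilutions.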

CYP4A11 (gene 1579) = assay: LTEA_HepaRG_CYP4A11: Life Technologies and Expression Analysis (LTEA) Assay for CYP4A11 using HepaRG (AID 2283486)
Procedure, shortened: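 Readout is CYP4A11 transcript level by qRT-PCR, normalized to three housekeeping genes and fitted bidirectionally against 0.5% DMSO. Human HepaRG cells were treated 48 h, in duplicate, with an 8-point half-log series topping at 100 uM.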

[1] = read-out: Cytochrome P450 3A4 (Homo sapiens) (UniProt P08684); assay: LTEA_HepaRG_CYP3A4: Life Technologies and Expression Analysis (LTEA) Assay for CYP3A4 using HepaRG (AID 2283487)
Procedure, shortened: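 CYP3A4 transcript measured by TaqMan qRT-PCR and normalized to three housekeeping genes after 48 h chemical exposure of human HepaRG cells. Top concentration 100 uM, half-log steps, 0.5% DMSO vehicle; gain or loss fitted against DMSO baseline.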

[2] = read-out: DNA damage-inducible transcript 3 (DDIT3), DDIT3 (gene 1649); assay: LTEA_HepaRG_DDIT3: Life Technologies and Expression Analysis (LTEA) Assay for DNA damage-inducible transcript 3 (DDIT3) using HepaRG (AID 2283488)
Procedure, shortened: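 Cells are human HepaRG liver cells treated for 48 h with eight half-log concentrations up to 100 uM in 0.5% DMSO. Transcript levels come from qRT-PCR normalized to three housekeeping genes, with activity fitted in both directions relative to vehicle.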

[3] = read-out: Pro-epidermal growth factor (Homo sapiens) (UniProt P01133); assay: LTEA_HepaRG_EGF: Life Technologies and Expression Analysis (LTEA) Assay for Epidermal growth factor (EGF) using HepaRG (AID 2283489)
Procedure, shortened: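 EGF transcript measured by Fluidigm TaqMan qRT-PCR with three housekeeping genes for normalization, 48 h after dosing HepaRG cultures in duplicate (top 100 uM, half-log steps, 0.5% DMSO vehicle). Gain or loss relative to DMSO fitted.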

[4] = read-out: Early growth response protein 1 (EGR1) transcription factor, EGR1 (gene 1958); assay: LTEA_HepaRG_EGR1: Life Technologies and Expression Analysis (LTEA) Assay for Early growth response protein 1 (EGR1) transcription factor using HepaRG (AID 2283490)
Procedure, shortened: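 EGR1 transcript levels quantified by qRT-PCR (Fluidigm arrays) against three housekeeping genes after 48 h chemical exposure of HepaRG cells. Eight-point half-log series topping at 100 uM, 0.5% DMSO vehicle, analyzed for gain or loss.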

[5] = read-out: Ezrin (EZR), EZR (gene 7430); assay: LTEA_HepaRG_EZR: Life Technologies and Expression Analysis (LTEA) Assay for Ezrin (EZR) using HepaRG (AID 2283491)
Procedure, shortened: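 HepaRG, 48 h chemical exposure, 8-pt half-log series from 100 uM, 0.5% DMSO vehicle, duplicates. Read-out: EZR mRNA by TaqMan qRT-PCR (Fluidigm array), housekeeping-normalized; bidirectional curve fit vs DMSO baseline.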

[6] = read-out: Cytochrome P450 3A7 (Homo sapiens) (UniProt P24462); assay: LTEA_HepaRG_CYP3A7: Life Technologies and Expression Analysis (LTEA) Assay for CYP3A7 using HepaRG (AID 2283492)
Procedure, shortened: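 CYP3A7 transcript measured by qRT-PCR (ACTB, GAPDH, POLR2A normalization) after 48 h chemical exposure of HepaRG cells in duplicate. Eight half-log concentrations, maximum 100 uM, 0.5% DMSO vehicle; bidirectional curve fitting against DMSO baseline.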

CYP3A5 (gene 1577) = assay: LTEA_HepaRG_CYP3A5: Life Technologies and Expression Analysis (LTEA) Assay for CYP3A5 using HepaRG (AID 2283493)
Procedure, shortened: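 Human HepaRG hepatic cells receive 48 h chemical treatment at eight concentrations (half-log steps from 100 uM) in 0.5% DMSO. Expression of CYP3A5 is quantified by Fluidigm qRT-PCR and normalized to three reference genes.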

[7] = read-out: Fatty Acid-Binding Protein 1 (FABP1), FABP1 (gene 2168); assay: LTEA_HepaRG_FABP1: Life Technologies and Expression Analysis (LTEA) Assay for Fatty Acid-Binding Protein 1 (FABP1) using HepaRG (AID 2283494)
Procedure, shortened: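 FABP1 expression by TaqMan qRT-PCR, normalised to three housekeeping genes, in HepaRG cells after 48 h chemical treatment. Eight-point half-log series topping at 100 uM in 0.5% DMSO, duplicates; gain or loss fitted relative to vehicle.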

[8] = read-out: Cytochrome P450 4A22 (Homo sapiens) (UniProt Q5TCH4); assay: LTEA_HepaRG_CYP4A22: Life Technologies and Expression Analysis (LTEA) Assay for Cytochrome P450 4A22 (CYP4A22) using HepaRG (AID 2283495)
Procedure, shortened: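 Gene expression measured by qRT-PCR against three housekeeping genes (ACTB, GAPDH, POLR2A), with gain or loss fitted relative to 0.5% DMSO vehicle. HepaRG cultures received 48 h chemical treatment, top concentration 100 uM, half-log steps, duplicate wells.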

[9] = read-out: Cytochrome P450 7A1 (Homo sapiens) (UniProt P22680); assay: LTEA_HepaRG_CYP7A1: Life Technologies and Expression Analysis (LTEA) Assay for Cytochrome P450 7A1 (CYP7A1) using HepaRG (AID 2283496)
Procedure, shortened: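 HepaRG, 48 h exposure, 8-pt half-log series from 100 uM, 0.5% DMSO vehicle, duplicates. Readout: TaqMan qRT-PCR mRNA vs three housekeeping genes; bidirectional curve fit against DMSO baseline.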

[10] = read-out: Glutathione S-Transferase (GSTA2), GSTA2 (gene 2939); assay: LTEA_HepaRG_GSTA2: Life Technologies and Expression Analysis (LTEA) Assay for Glutathione S-Transferase (GSTA2) using HepaRG (AID 2283497)
Procedure, shortened: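 GSTA2 transcript levels came from Fluidigm TaqMan qRT-PCR normalized to three housekeeping genes, fitted in both directions against DMSO. HepaRG cultures received chemicals for 48 h in serum-free induction medium (0.5% DMSO), 8 half-log concentrations up to 100 uM, duplicate.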

[11] = read-out: Glutamate-cysteine ligase catalytic (GCLC), GCLC (gene 2729); assay: LTEA_HepaRG_GCLC: Life Technologies and Expression Analysis (LTEA) Assay for Glutamate-cysteine ligase catalytic (GCLC) using HepaRG (AID 2283498)
Procedure, shortened: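 Expression by TaqMan qRT-PCR, normalized to three housekeeping genes (ACTB, GAPDH, POLR2A), with up- or down-regulation fitted against DMSO. HepaRG cells dosed in duplicate for 48 h with 8 half-log concentrations up to 100 uM, vehicle 0.5% DMSO.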

[12] = read-out: growth arrest and DNA damage 45 (GADD45G), GADD45G (gene 10912); assay: LTEA_HepaRG_GADD45G: Life Technologies and Expression Analysis (LTEA) Assay for growth arrest and DNA damage 45 (GADD45G) using HepaRG (AID 2283499)
Procedure, shortened: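 GADD45G transcript level by qRT-PCR (housekeeping-normalized: ACTB, GAPDH, POLR2A) after 48 h chemical treatment of a single HepaRG lot in serum-free induction medium; eight-point half-log series up to 100 uM in 0.5% DMSO, duplicates, up- or down-regulation scored.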

[13] = read-out: Heat shock 70 kDa protein 1 (HSPA1A), gene 3303; assay: LTEA_HepaRG_HSPA1A: Life Technologies and Expression Analysis (LTEA) Assay for Heat shock 70 kDa protein 1 (HSPA1A) using HepaRG (AID 2283502)
Procedure, shortened: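 Cells were plated and cultured for 48 h, then switched to serum-free induction medium. Chemicals were added at eight half-log concentrations up to 100 uM for 48 h. RNA was then isolated and HSPA1A measured by qRT-PCR with bidirectional curve fitting against DMSO.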

[14] = read-out: Hypoxia-inducible factor 1-alpha (Homo sapiens) (UniProt Q16665); assay: LTEA_HepaRG_HIF1A: Life Technologies and Expression Analysis (LTEA) Assay for Hypoxia-inducible factor 1 (HIF1A) Trancription factor using HepaRG (AID 2283503)
Procedure, shortened: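 HIF1A transcript level read by qRT-PCR (ACTB, GAPDH, POLR2A normalization) after 48 h chemical exposure of HepaRG cultures. Eight half-log concentrations, top 100 uM, 0.5% DMSO vehicle, duplicates; bidirectional curve fit against DMSO baseline.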

[15] = read-out: 3-Hydroxy-3-Methylglutaryl-CoA Synthase 2 (HMGCS2), HMGCS2 (gene 3158); assay: LTEA_HepaRG_HMGCS2: Life Technologies and Expression Analysis (LTEA) Assay for 3-Hydroxy-3-Methylglutaryl-CoA Synthase 2 (HMGCS2) using HepaRG (AID 2283504)
Procedure, shortened: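 Readout is HMGCS2 transcript by qRT-PCR, housekeeping-normalised (ACTB/GAPDH/POLR2A) and fitted bidirectionally against 0.5% DMSO. Differentiated HepaRG cells received chemicals 48 h, duplicate wells, eight half-log concentrations topping at 100 uM.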

[16] = read-out: Glutamate-cysteine ligase regulatory (GCLM), GCLM (gene 2730); assay: LTEA_HepaRG_GCLM: Life Technologies and Expression Analysis (LTEA) Assay for Glutamate-cysteine ligase regulatory (GCLM) using HepaRG (AID 2283500)
Procedure, shortened: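 Endpoint is GCLM transcript level by qRT-PCR, normalized to three housekeeping genes, after 48 h chemical exposure of human HepaRG cells (0.5% DMSO vehicle, top 100 uM, half-log dilutions). Fitting was bidirectional relative to DMSO.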

[17] = read-out: Glutathione S-transferase M3 (GSTM3), GSTM3 (gene 2947); assay: LTEA_HepaRG_GSTM3: Life Technologies and Expression Analysis (LTEA) Assay for Glutathione S-transferase M3 (GSTM3) using HepaRG (AID 2283501)
Procedure, shortened: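 GSTM3 transcript levels came from Fluidigm TaqMan qRT-PCR normalized to three housekeeping genes, fitted in both directions against DMSO. HepaRG cultures received chemicals for 48 h in serum-free induction medium (0.5% DMSO), 8 half-log concentrations up to 100 uM, duplicate.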

Measured: AC50

Chain of Cytochrome P450 3A4 (Homo sapiens) (P08684 whole entry, looked up): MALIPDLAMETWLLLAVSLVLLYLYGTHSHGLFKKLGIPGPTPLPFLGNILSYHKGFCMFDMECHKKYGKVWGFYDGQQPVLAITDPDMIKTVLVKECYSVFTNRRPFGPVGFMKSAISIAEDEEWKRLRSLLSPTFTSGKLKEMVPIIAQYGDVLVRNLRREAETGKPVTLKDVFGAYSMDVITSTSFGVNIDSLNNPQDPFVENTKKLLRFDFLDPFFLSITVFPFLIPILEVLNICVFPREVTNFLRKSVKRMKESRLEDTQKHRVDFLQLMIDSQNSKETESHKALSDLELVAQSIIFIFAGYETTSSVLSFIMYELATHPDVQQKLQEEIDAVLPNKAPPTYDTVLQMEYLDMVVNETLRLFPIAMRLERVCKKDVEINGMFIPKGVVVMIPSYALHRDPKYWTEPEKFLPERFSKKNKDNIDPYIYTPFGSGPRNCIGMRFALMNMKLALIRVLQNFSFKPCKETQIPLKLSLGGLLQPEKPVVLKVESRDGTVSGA
Chain of Cytochrome P450 3A7 (Homo sapiens) (P24462 whole entry, looked up): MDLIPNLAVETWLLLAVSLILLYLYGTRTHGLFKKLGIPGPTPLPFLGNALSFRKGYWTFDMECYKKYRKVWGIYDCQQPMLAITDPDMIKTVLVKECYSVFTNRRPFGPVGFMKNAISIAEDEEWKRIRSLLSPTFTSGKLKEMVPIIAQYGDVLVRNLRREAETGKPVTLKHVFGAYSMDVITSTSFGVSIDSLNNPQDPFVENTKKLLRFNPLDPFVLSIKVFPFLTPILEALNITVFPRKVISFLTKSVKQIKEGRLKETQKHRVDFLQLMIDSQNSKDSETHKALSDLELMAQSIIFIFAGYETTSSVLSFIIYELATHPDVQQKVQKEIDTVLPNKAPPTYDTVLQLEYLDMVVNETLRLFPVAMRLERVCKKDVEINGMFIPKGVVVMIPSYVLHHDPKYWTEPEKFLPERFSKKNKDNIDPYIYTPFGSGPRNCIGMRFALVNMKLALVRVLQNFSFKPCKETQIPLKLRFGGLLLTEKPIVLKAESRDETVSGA
Chain of Hypoxia-inducible factor 1-alpha (Homo sapiens) (Q16665 whole entry, looked up): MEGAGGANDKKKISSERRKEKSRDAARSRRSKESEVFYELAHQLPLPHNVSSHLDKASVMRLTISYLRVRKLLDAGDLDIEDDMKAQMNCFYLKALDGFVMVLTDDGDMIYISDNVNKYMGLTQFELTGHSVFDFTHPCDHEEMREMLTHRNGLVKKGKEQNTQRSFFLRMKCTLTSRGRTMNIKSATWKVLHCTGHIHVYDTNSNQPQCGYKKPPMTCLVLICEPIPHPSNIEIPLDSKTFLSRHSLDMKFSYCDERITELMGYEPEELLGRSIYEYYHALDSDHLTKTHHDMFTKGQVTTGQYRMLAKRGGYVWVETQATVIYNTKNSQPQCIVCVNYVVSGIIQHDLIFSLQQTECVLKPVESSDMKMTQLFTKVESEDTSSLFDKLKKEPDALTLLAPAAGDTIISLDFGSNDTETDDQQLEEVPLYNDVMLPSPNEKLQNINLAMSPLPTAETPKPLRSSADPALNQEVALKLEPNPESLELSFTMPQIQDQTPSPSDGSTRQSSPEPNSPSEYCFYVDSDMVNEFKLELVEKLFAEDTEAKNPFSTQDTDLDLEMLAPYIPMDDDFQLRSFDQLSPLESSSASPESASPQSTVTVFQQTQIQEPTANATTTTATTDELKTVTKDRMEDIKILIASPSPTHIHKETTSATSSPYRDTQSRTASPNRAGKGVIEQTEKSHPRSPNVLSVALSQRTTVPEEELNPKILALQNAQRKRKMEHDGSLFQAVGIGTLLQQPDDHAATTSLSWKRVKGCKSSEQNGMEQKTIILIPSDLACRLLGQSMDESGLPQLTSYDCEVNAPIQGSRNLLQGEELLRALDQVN

CCOc1ccc2[nH]cc(C(=O)NCc3ccccc3)c(=O)c2n1
active: CYP2E1 (gene 1571) 63 µM | CYP4A11 (gene 1579) 76.5 µM | [1] 29.2 µM | [8] 35.4 µM
not listed: [16] | [17]
inactive: all other assays above

c1ccc2ncccc2c1
active: [14] 50 µM
inactive: all other assays above

C=CN1CCCC1=O
inactive: all assays above

OC(Cn1cncn1)(Cn1cncn1)c1ccc(F)cc1F
inactive: all assays above

O=S(=O)(O)c1ccc(N=Nc2c(O)ccc3cc(S(=O)(=O)O)ccc23)cc1
inactive: all assays above

C=CCc1cc(S(=O)(=O)c2ccc(O)c(CC=C)c2)ccc1O
active: CYP2E1 (gene 1571) 86.3 µM | CYP4A11 (gene 1579) 94.4 µM | [1] 80.4 µM | [2] 84.9 µM | [6] 76.8 µM | CYP3A5 (gene 1577) 9.92 µM | [7] 86.8 µM | [8] 82.6 µM | [9] 83.1 µM | [10] 93.1 µM | [11] 50 µM | [13] 79 µM | [14] 91.4 µM | [15] 86.3 µM
inactive: [3] | [4] | [5] | [12] | [16]
